# Hits are enriched below; roughly 3.2% of the tested compounds scored in any of these assays.
# AmpC inh no detg – qHTS Inhibitors of AmpC Beta-Lactamase (assay without detergent); P00811; AmpC nitrocefin hydrolysis, absorbance 480 nm, 0.0001% Triton; Potency, µM (top dose mostly 57.1 µM), for inactives: at the top dose activity change, negative = inhibition, hits mostly inhibitors; hit rate 0.52% among 330,000;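 further: plate controls were no compound for no effect and no enzyme for full effect; nearly all actives have a fitted effect of over 20% in size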
# Target sequence (P00811 whole entry, looked up): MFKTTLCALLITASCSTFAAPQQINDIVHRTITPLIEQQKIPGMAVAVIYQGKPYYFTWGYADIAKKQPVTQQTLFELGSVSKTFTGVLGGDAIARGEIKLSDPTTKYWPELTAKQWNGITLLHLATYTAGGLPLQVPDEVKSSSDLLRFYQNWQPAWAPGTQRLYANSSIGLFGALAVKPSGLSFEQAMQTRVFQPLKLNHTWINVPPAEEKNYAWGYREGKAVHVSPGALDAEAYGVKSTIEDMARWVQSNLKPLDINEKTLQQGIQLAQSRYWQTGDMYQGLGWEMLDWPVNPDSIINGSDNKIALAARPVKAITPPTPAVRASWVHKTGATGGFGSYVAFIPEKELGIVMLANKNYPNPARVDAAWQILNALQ
#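 AmpC (5.3 nM in the dispensed reagent) in 20 mM phosphate pH 7.0 with 0.01% (detergent screen) or 0.0001% Triton X-100 was preincubated with compounds for 15 min at room temperature. Nitrocefin was then added from an 800 uM solution, and hydrolysis was followed at 480 nm.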
# Sm TGR block – qHTS Assay for the Inhibitors of Schistosoma Mansoni Peroxiredoxins. Potency, µM (highest dose often 114 µM), inactives show top-dose activity change, negative = inhibition, usual class: inhibitors. hit rate 3% among 360,000. purified TGR, DTNB reduction, TNB absorbance 405 nm. Schistosoma mansoni thioredoxin glutathione reductase (TGR), Q962Y6; further: nearly all actives have a fitted effect of over 60% in size
#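 First, TGR (20 nM dispensed) and NADPH were mixed with compound. Second, a 15 min room-temperature incubation followed. Third, further NADPH and then DTNB were added to start the reaction. Finally, TNB absorbance was monitored kinetically.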
# AmpC inh detg – qHTS Inhibitors of AmpC Beta-Lactamase (assay with detergent); hit rate 0.041% among 370,000; AID 485294, 2010; P00811; AmpC hydrolysis of nitrocefin, absorbance 480 nm, 0.01% Triton; Potency, µM (series often up to 114 µM), inactives show at the top dose activity change, negative = inhibition, usual class: inhibitors;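 further: 0% = no-compound wells and -100% = no-enzyme wells; nearly all actives have a fitted effect of over 25% in size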
#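 AmpC (5.3 nM in the dispensed reagent) in 20 mM phosphate pH 7.0 with 0.01% (detergent screen) or 0.0001% Triton X-100 was preincubated with compounds for 15 min at room temperature. Nitrocefin was then added from an 800 uM solution, and hydrolysis was followed at 480 nm.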
# AMA1-RON2 inh – qHTS for Inhibitors of AMA1-RON; Towards Development of Antimalarial Drug Lead: Primary Screen | hit rate 0.2% among 360,000 | Potency, µM (titrated, usually from 58.2 µM), inactives show at the highest dose activity change, negative = inhibition, hits mostly inhibitors | AlphaScreen AMA1-biotinylated RON2 peptide binding;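 further: 0% = vehicle wells and -100% = peptide control; nearly all actives have a fitted effect of over 45% in size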
#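 AMA1 (3D7) with his tag at 25 nM final met compounds first, then biotinylated RON2 peptide at 25 nM; detection used donor plus acceptor beads, 10 µg/mL apiece, read by AlphaScreen after 30 min at room temperature.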
# RE007 growth inh – qHTS Assay for Inhibitors of the HIV-1 protein Vpr; AID 651644, 2012; Potency, µM (doses to about 92.2 µM), inactives show at the top dose activity change, negative = less growth, hits mostly inhibitors; hit rate 0.21% among 360,000; S. pombe RE007 Vpr strain, BacTiter-Glo ATP luminescence, 24 h; active means well fitted falling curve with a large enough effect; inconclusive means small, poorly fitted or top-dose-only effect; inactive means no such curve, though single readings can be large or run the other way; further: nearly all actives have a fitted effect of over 50% in size
#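 Fission yeast strain RE007, carrying one chromosomally integrated HIV-1 vpr copy, was seeded at OD 0.01 in PMG+AL medium with 23 nL pinned compound. After 24 h at 30 °C and 99% humidity, viability was read by BacTiter-Glo luminescence.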
# * hit, by the source's call; ? = inconclusive; . = no result given. Unless noted, the call rests on the fitted dose curve; in most records, active means well fitted curve in the direction sought with a large enough effect; inconclusive means small, poorly fitted or top-dose-only effect, or another doubt; inactive means no such curve, though single readings can be large; an effect the other way counts as inactive or inconclusive. Unless noted, on the % scale 0 is the no-effect control and ±100 the full control effect; potency means the concentration at half of the fitted maximal effect.
SMILES,AmpC inh no detg,Sm TGR block,AmpC inh detg,AMA1-RON2 inh,RE007 growth inh
CCc1cccc2c(C(=O)CCl)c[nH]c12,-16.6%,7.94µM*,-9.3%,10.0%,21.9%
C#Cc1ccc([C@H]2C=C(C(=O)NCc3ccccc3)O[C@@H](OCC)[C@@H]2CCCO)cc1,63.0%,0.2%,1.6%,37.0%,13.0%
O=C1/C(=C/c2ccccn2)COc2ccccc21,-0.5%,?,-9.2%,-3.0%,-19.8%
COc1ccc2[nH]cc(C(=O)CN(C)C)c2c1,.,.,.,-7.1%,-3.3%
O=C(CCl)Nc1ccccc1C(=O)c1ccccc1,-16.1%,35.5µM*,?,3.9%,-8.4%
O=C(O)c1cccc(NC(=S)NC(=O)c2ccncc2)c1,-19.3%,31.6µM*,-4.1%,-10.7%,-10.4%
O=C(C1CCC1)N1CCCc2cc(S(=O)(=O)Nc3ccc(F)cc3)ccc21,.,-4.5%,2.2%,.,.
CCC1Oc2ccc(Cl)cc2N(CC(=O)NCCc2ccc(Cl)cc2)C1=O (centres undefined),.,9.1%,2.4%,.,.
C=CCN=c1scc(-c2ccc(F)cc2)n1/N=C/c1ccccn1,41.7%,-15.1%,-6.4%,?,-16.2%
Oc1ccc(O)c(Cc2nc3ccccc3[nH]2)c1,-50.0%,6.31µM*,-0.4%,61.3%,-8.5%
COc1ccc(C(=O)CSc2ccc(-c3ccco3)nn2)cc1,-40.9%,31.6µM*,-3.5%,0.4%,-15.7%
CSc1ccc(CNC(=O)c2sc3ncnc(N(C)C4CCCCC4)c3c2C)cc1,.,5.1%,-0.4%,.,.
O=c1oc2ccccc2c(Cl)c1CN1CCCCC1,-14.0%,4.47µM*,0.8%,-2.0%,-5.3%
O=C(/C=C/c1ccco1)NC(=S)Nc1cccc(C(=O)O)c1,-22.0%,4.47µM*,?,-17.2%,1.8%
O=C1c2ccccc2N2C(=O)c3ccccc3C2N1Cc1ccco1 (centres undefined),-29.6%,14.1µM*,-4.9%,-19.7%,3.2%
O=C(Nc1ccccc1)Nc1sccc1-c1nc2ccccc2s1,14.1µM*,-10.0%,7.6%,20.2%,0.2%
CC(=O)c1cccc(NC(=O)c2cccn2-c2nnc(N3CCCCC3)s2)c1,.,2.8%,5.2%,.,.
COc1cccc(NC(=S)NC(=O)/C=C/c2ccco2)c1,-42.4%,10µM*,0.6%,1.4%,-15.8%
Cn1cccc1Cc1nnc(SCC(=O)NCc2ccccc2Cl)n1-c1ccc(F)cc1,55.9%,0.0%,?,0.1%,-15.8%
C=C1C(=O)[C@@]23[C@H](O)C[C@@H]4C(C)(C)CC[C@H](O)[C@]4(C)[C@@H]2C[C@H](O)[C@@H]1[C@H]3O,-17.3%,10µM*,?,-2.9%,2.4%
CCOc1ccc(-n2c(=O)c3c(C)c(C)sc3n(CC(=O)Nc3ccc(CC)cc3)c2=O)cc1,.,0.9%,1.9%,.,.
COc1ccc(Cc2nnc(SCC(=O)NCc3ccco3)o2)cc1,-3.5%,50.1µM*,-0.5%,-0.5%,-3.1%
O=C(CC1S/C(=N/N=C/c2ccco2)NC1=O)Nc1ccccc1 (centres undefined),-30.7%,0.0%,4.8%,91.3%,-21.7%
CCOc1ccc(CNC(=O)c2cc3ccccn3n2)cc1,.,0.9%,-6.9%,.,.
CCc1ccc(OCC(=O)N(Cc2ccc(C(C)C)cc2)C2CCS(=O)(=O)C2)cc1 (centres undefined),.,2.3%,-9.0%,.,.
CC1CCN(S(=O)(=O)c2ccc3c(c2)oc(=O)n3CC(=O)NCc2ccc(F)cc2)CC1,.,-0.3%,0.7%,.,.
